The text below walks through data of PubChem BioAssay AID2685 (National Center for Advancing Translational Sciences (NCATS), 2010).

The whole screen tested about 320,000 compounds, of which about 2,100 (0.66%) were called active. Inconclusive results (about 53%) are left out. The call rests on the fitted dose curve; in most records, active means well fitted inhibition curve with a large enough effect in the signal ratio, with a control signal flat (not every such curve was filed as active); inconclusive means small, poorly fitted or top-dose-only effect, or effect the other way, or a change in a side signal; inactive means flat fitted curve, though single readings scatter; the % refers to the signal ratio. Shown is part of a subset that was picked to be rich in actives.
Potency means the concentration at half of the fitted maximal effect.

The assay is described as follows: qHTS Assay for Lipid Storage Modulators in Drosophila S3 Cells.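 On cell number change: cells counted by Cell Tracker Red CMTPX staining in the red channel.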 Conditions: BODIPY lipid droplet fluorescence, 18-24 h, cells fed with added oleic acid; cell number change: measured here: cell count max response; series mostly up to 46.1 µM. The essentials: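 Laser-scanning cytometry quantifies lipid droplet accumulation (500–530 nm total intensity; droplet/cell object ratio) in oleic acid-fed (400 uM added) Drosophila S3 cells treated with a concentration series. 20 uM Triacsin C defined 100% inhibition.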
In general terms: In qHTS, concentration-response curves come from the screen itself.
For the compound `CCCNc1nc(C)cc(-c2cc(C(=O)NCc3ccccc3)on2)n1`, the Potency entry was “inactive” and the cell number change was 1.8%.

As for `O=C(NCCN1CCOCC1)c1sc2cc(Cl)ccc2c1Cl`, the Potency was 4.61 µM (active) and the cell number change is -3.15%.

On to `Cc1cc(C)c2nc(-c3ccncc3)cc(C(=O)N3CCN(Cc4ccccc4Cl)CC3)c2c1`, for which the Potency result was “inactive” and the cell number change was determined as -25.7%.

Regarding `CNC(=S)N/N=C/c1c(C(=O)OC)cnn1-c1ccc(F)cc1F`, the Potency result was “inactive” and the cell number change stood at 9.07%.

Regarding `CCCN(CC(=O)Nc1ccccc1C)C(=O)c1ccc(COc2ccccc2)cc1`, the Potency result is “inactive”.

In the case of `O=C(O)CCN1C(=O)S/C(=C\c2cccnc2)C1=O`, the Potency result is “inactive” and the cell number change stood at 3.35%.

For the compound `COc1ccc(C2=NCCn3nc4cc(OC)ccc4c32)cc1`, the Potency result was “inactive” and the cell number change was -20.7%.

Turning to `Cc1ccc(-n2c(SCC(=O)O)nc3sc4c(c3c2=O)CCCC4)cc1`, the Potency entry is “inactive” and the cell number change was found to be 9.08%.

Turning to `CCOC(=O)c1sc(=S)n(-c2ccccc2)c1N`, the Potency result is “inactive” and the cell number change was -17.5%.

On to `O=C(Nc1ccc(C(=O)N2CCOCC2)cc1)c1cnn2c(C(F)F)cc(-c3ccccc3)nc12`, for which the Potency entry is “inactive” and the cell number change is 19.9%.

With `COc1ccc(OC)c(S(=O)(=O)Nc2ccc3oc(C)c(C(C)=O)c3c2)c1`, the Potency entry is “inactive” and the cell number change was -9.21%.

Turning to `COc1ccc(-n2ncc(C(C)NS(=O)(=O)c3cc(F)ccc3C)c2C)cc1` (stereo not given), the Potency is 9.2 µM (active) and the cell number change is -20.2%.

Take `COc1ccc(Cn2nc(C)cc2C)cc1OC`: the Potency result is “inactive”.

Turning to `CCCCC(CC)C(=O)Oc1ccc(O)c(C(C)(C)C)c1` (stereo not given), the Potency is 25.9 µM (active) and the cell number change turned out to be -29.2%.

Regarding `COc1ccc(-n2c(=O)cc(N3CCN(Cc4ccccc4)CC3)[nH]c2=O)cc1`, the Potency result is “inactive” and the cell number change was -3.15%.

On to `Cc1ccc(NS(=O)(=O)c2ccc(NS(=O)(=O)c3cccs3)cc2)cc1`, for which the Potency result is “inactive”.

For `COc1cc(C(=O)Nc2ccccc2C(=O)NCc2cccnc2)cc(OC)c1OC`, the Potency result was “inactive” and the cell number change was -22.9%.

On to `CC1CCCCC1NC(=O)CN1C(=O)COc2ccccc21` (stereo not given), for which the Potency entry is “inactive” and the cell number change was -0.697%.

In the case of `COCCNC(=O)CC(NS(=O)(=O)c1ccc(NC(C)=O)cc1)C(C)C` (stereo not given), the Potency is 5.8 µM (active) and the cell number change is -2.55%.

In the case of `O=c1[nH]cnc2sc3c(c12)CCC3`, the Potency result is “inactive” and the cell number change was 25.4%.

`COc1cc(/C=N/NC(=O)c2ccc3nc[nH]c3c2)ccc1O`: the Potency result is “inactive” and the cell number change stood at 8.7%.

For `CCOC(=O)C1=CN(c2cccc(F)c2)C=C(C(=O)OCC)C1c1cc(OC)c(O)c([N+](=O)[O-])c1`, the Potency entry is “inactive”.
